Hit rate of the full screen: of about 69,000 compounds, about 8,600 (12%) showed an effect of 50% or more. This is one part of a sample in which strong results are shown more often than they occur.
system: Plasmodium berghei; test: Screen against P. berghei liver stage (PbLuc), transformed with Luciferase, at 10uM; format: functional, HepG2; settings: tested at 10 uM

Structure (SMILES)	INHIBITION
O=c1occ(CN2CCCCCC2)c(O)c1CN1CCOCC1	-28.7%
Cc1nc(O)c2nnn(C[C@H]3CCCN3C(=O)c3ccc(F)cc3)c2n1	8.72%
c1ccc2nc(N3CCCC3)c(NCc3nnc4n3CCC4)nc2c1	16.1%
COCc1nc(CNC2CCCc3c2cnn3C(C)(C)C)cs1 (stereo not drawn)	2.02%
CN1CCCC(c2cccc(CCC(=O)NCc3ccccn3)n2)C1 (stereo not drawn)	3.91%
O=C(NCCc1csc(-c2ccncc2)n1)C1CC(=O)N(C2CC2)C1 (stereo not drawn)	2.66%
CCn1c(C)nnc1SCCNc1cc(OC)ncn1	22.1%
CC(C)(C)N1CC(C(=O)NCc2cn3cccnc3n2)CC1=O (stereo not drawn)	53.9%
Cc1cccc(CSc2nnc(C)n2CC(N)=O)c1	57.7%
CC(C)N1CCc2ncn(C)c2C1C(=O)N1CCOCC1 (stereo not drawn)	29%
COc1ccc(C2=CCN(C(=O)CN(C)Cc3ccoc3)CC2)cc1	53.5%
C[C@@H]1CN(C2CCCCC2)CC[C@@]1(O)C1CCOCC1	57.7%
CC(C(=O)N1CCN(c2ccc(F)cc2)CC1)n1cc(Br)cn1 (stereo not drawn)	6.83%
Cc1nc(-c2ccsc2)ccc1C(=O)N(C)CC1CC1	27.7%
Cn1cc(CN2C[C@H]3CCC[C@@]3(COCC3CC3)C2)cn1	8.6%
COCC1CN(C(C)=O)CCN(c2cc(C)ncn2)C1 (stereo not drawn)	24.4%
Cc1cc(C(=O)N2CCCC2c2noc(C(C)C)n2)c(C)o1 (stereo not drawn)	4.52%
Cc1c(C(C)NC2CSCCSC2)cnn1-c1ccc(F)cc1F (stereo not drawn)	43.7%
Cc1cc(-n2nc(C)nc2-c2cn(CCN)nn2)ccn1	41.5%
O=C(c1ccno1)N1CC[C@@H]2O[C@@H](COCCN3CCCC3)CC[C@@H]21	28.4%
Cc1cccc(CN2C(=O)CCC23CCN(C(=O)c2ccco2)CC3)c1	-7.28%
CN(CCCOc1ccccc1Cl)C(=O)CN1CCCCCC1=O	21.2%
CC1COCCN1C(=O)NCCCn1ccnc1 (stereo not drawn)	24.8%
Cc1nccn1-c1nccnc1C1CCN(Cc2ccc(F)cc2)CC1	71.1%
CN1CCC(NC(=O)c2cc(Br)cc(Cl)c2O)C1=O (stereo not drawn)	20%

Structure (SMILES)	INHIBITION
CCc1nnc(CN2CCc3cnc(C)nc3C2)o1	-36.6%
CSCC[C@H](N)C(=O)NCc1cc2n(n1)CCCN(C(=O)C1CCC1)C2	28.5%
Cc1c[nH]nc1C1CCN(C(=O)CC2CCCC2)C1 (stereo not drawn)	-136%
Fc1cccc(N2CCCC3(CN(Cc4ccncc4)CCO3)C2)c1 (stereo not drawn)	81.3%
O=C(c1ccc2c(c1)[nH]c(=O)n2C1CCC(O)CC1)N1CCOCC1 (stereo not drawn)	48%
CCc1n[nH]c(C2CN(C(=O)c3cnn(CC)c3)CCO2)n1 (stereo not drawn)	-8.11%
COc1ccc(-c2ccccc2CCN)c(OC)c1	-2.9%
Cc1nn(C)c(N(C)C)c1CNCc1ccnc(N2CCCC2)c1	-44.3%
O=C(NCC(c1ccc(F)cc1)N1CCOCC1)Nc1cn[nH]c1 (stereo not drawn)	-57.4%
CC(Oc1ccc(F)cc1F)C(=O)N1CCC2(CCCO2)CC1 (stereo not drawn)	14.9%
CCOc1ccc(OCc2nc3c(c(=O)[nH]2)CCNC3)cc1	26.7%
Cc1cnccc1N1CCN(C(=O)CCCN2CCCCC2)CC1	21.7%
CCNC(=O)C1CN(Cc2c(-c3cc(C)on3)nn(C)c2Cl)CCO1 (stereo not drawn)	43%
NS(=O)(=O)CCNC(=O)c1nnn(-c2ccccc2)c1C1CC1	56.8%
Cc1noc(C(C)C)c1C(=O)NCc1ccc(N(C)C)c(F)c1	29.2%
NC(=O)c1cn[nH]c1C1CCCN1C(=O)c1ccccn1 (stereo not drawn)	11.8%
CC(C)c1nn2c(-c3cnn(C)c3)nnc2s1	-14.2%
Cc1cc(N2CCCC2c2cnccn2)ncn1 (stereo not drawn)	11.4%
CCOc1ncccc1NC(=O)NC1CCN(c2ncccn2)CC1	-19.9%
O=C(Cc1ccccc1Cl)Nc1ccn(CCN2CCOCC2)n1	45.8%
Cc1cc(C)c2c(N3CCC(C(=O)N4CCCC4)CC3)ncnc2n1	42.8%
COCCN(CCN(C)C)C(=O)NC1CCc2ccccc2C1 (stereo not drawn)	-65.3%
Cn1cc(CN2CCOC3(CCCN(c4cccc(F)c4)C3)C2)cn1 (stereo not drawn)	73%
CCS(=O)(=O)N1Cc2ccnn2CC(c2nc(C)no2)C1 (stereo not drawn)	-5.63%
CN(C)c1ncccc1CNC(=O)N1CCCC1CN1CCCCC1 (stereo not drawn)	11.6%

Structure (SMILES)	INHIBITION
Cc1nc2ccc(Cl)cn2c1CN1CCN(S(=O)(=O)N2CCCC2)CC1	57.55%
NC(=O)NC(=O)CCSCc1coc(-c2ccc(F)cc2)n1	67.8%
Cc1nn(CCO)cc1CN1CCCC1c1nc2c(C)cccc2[nH]1 (stereo not drawn)	71.1%
Cn1ccnc1CNC(=O)c1cncc(C2CCNCC2)n1	27.6%
Cn1nc(C2CCCN2)c2c(C(=O)NCC(F)(F)F)cc(C3CC3)nc21 (stereo not drawn)	28.4%
CN(C)c1nc(N)nc(CN2CCCC2c2ccsc2)n1 (stereo not drawn)	25.5%
COCC(=O)N1CCC2(CC1)COC(COCc1ccccn1)C2 (stereo not drawn)	33%
Cc1cc(C)n2nc(C(=O)N3CCCC4(CNC(=O)O4)C3)cc2n1 (stereo not drawn)	27.4%
CCN(C)c1ccc(CNC(=O)c2cc(C(N)=O)cs2)cc1F	-59.2%
Cc1occc1C(=O)NCC1OCCc2cn(C)nc21 (stereo not drawn)	-14.2%
Cc1ccc2cc(C3(O)CCN(C)CC3)ccc2n1	-12.1%
CCc1nnsc1C(=O)N1CCCN(Cc2ccc(F)cc2)CC1	-0.219%
O=C(NC1CCC1)[C@@H]1C[C@@H]2CCN(Cc3ccncc3)C[C@H]2O1	32.7%
Cc1cncc(C2CCCN(C(=O)c3c[nH]c(=O)[nH]c3=O)C2)n1 (stereo not drawn)	11%
CCn1ccnc1CN1CCCC1c1c(C)nn(C)c1OC (stereo not drawn)	65.4%
COCCOc1ncccc1C(=O)N(C)c1nccs1	45.2%
Cc1cc(-c2nn(C)c(Cl)c2CN2Cc3ccccc3C(O)C2)no1 (stereo not drawn)	51.8%
CC(CNS(C)(=O)=O)c1ccc(F)c(F)c1 (stereo not drawn)	60.4%
Cn1nc(COc2cccnc2)c2c1CCN(c1ncccn1)C2	53%
O=C(NC[C@]12COC[C@H]1CN(Cc1nccs1)C2)N1CCCC1	-20.5%
CCn1ncnc1CN(CCOC)Cc1ccc(C)cc1	49.9%
CCNc1c(NC(=O)C(C)(C)C)c(=O)oc2ccccc12	-3.83%
Cc1noc(C)c1CN1C[C@@H]2COC[C@@H](C(=O)N3CCCCO3)[C@@H]2C1	39.2%
